Measurements published in the supplement of paper PMC13380429.

Test system: Vero E6 infected with SARS-CoV-2
Assay: inhibition of SARS-CoV-2 cytopathic effect; higher = more antiviral protection, active = above 15
Conditions: 48 h

Structure (SMILES)	inhibition of SARS-CoV-2 cytopathic effect (1 nM)	inhibition of SARS-CoV-2 cytopathic effect (8.33 nM)	inhibition of SARS-CoV-2 cytopathic effect (100 nM)	inhibition of SARS-CoV-2 cytopathic effect (833.33 nM)	inhibition of SARS-CoV-2 cytopathic effect (10000 nM)
Nc1nc2[nH]cnc2c(=S)[nH]1 [thioguanine]	-0.56% (inactive)	-0.26% (inactive)	1.4% (inactive)	2.65% (inactive)	5.44% (inactive)
CC(O)(C(=O)Nc1ccc(S(=O)(=O)c2ccccc2)cc1)C(F)(F)F (stereo not given)	1.63% (inactive)	1.61% (inactive)	2.14% (inactive)	-0.08% (inactive)	14.1% (inactive)
COc1cc(C)c(/C=C/C(C)=C/C=C/C(C)=C/C(=O)O)c(C)c1C [acitretin]	0.15% (inactive)	-1.89% (inactive)	0.02% (inactive)	-0.64% (inactive)	-0.58% (inactive)
COc1ccnc2[nH]cc(C(=O)C(=O)N3CCN(C(=O)c4ccccc4)C[C@H]3C)c12	1.91% (inactive)	-1.88% (inactive)	-0.3% (inactive)	0.28% (inactive)	1.74% (inactive)
COc1cccc([C@H](O)C2CCN(CCc3ccc(F)cc3)CC2)c1OC [volinanserin]	-1.28% (inactive)	-0.6% (inactive)	-3.32% (inactive)	-1.38% (inactive)	-2.28% (inactive)
C[C@@H](NC(=O)c1ncnc(N)c1Cl)c1ncc(C(=O)Nc2cc(C(F)(F)F)c(Cl)cn2)s1	-0.01% (inactive)	6.23% (inactive)	4.35% (inactive)	4.42% (inactive)	-1.31% (inactive)
Cc1ccnc2c1CCCC2C(N)=S (stereo not given) [isotiquimide]	2.13% (inactive)	1.38% (inactive)	1.08% (inactive)	1.85% (inactive)	2.59% (inactive)
CCCOc1ccc(Br)cc1-c1cc(-c2ccc(Cl)cc2)[nH]c1-c1ccncc1	-1.64% (inactive)	0.84% (inactive)	0.25% (inactive)	-0.83% (inactive)	-5.61% (inactive)
COc1ccc2[nH]c(-c3ccccc3)c(CCNC(C)=O)c2c1 [2-phenylmelatonin]	0.42% (inactive)	-1.88% (inactive)	0.56% (inactive)	-2.59% (inactive)	-0.4% (inactive)
NC[C@@](O)(c1ccc(Cl)cc1)c1ccc(-c2cn[nH]c2)cc1	-0.97% (inactive)	1% (inactive)	-2.8% (inactive)	-3.57% (inactive)	-13.7% (inactive)
COc1cc(-n2cnc3cc(-c4ccc(Cl)cc4)sc3c2=O)ccc1OCCN1CCCC1	-1.24% (inactive)	0.96% (inactive)	0.81% (inactive)	-2.38% (inactive)	49.9% (active)
Cc1ccc2c(=O)c3ccccc3n(CCCN)c2c1C	3.67% (inactive)	4.23% (inactive)	-0.41% (inactive)	1.46% (inactive)	-13.1% (inactive)
COc1ccc(N(C(=O)Oc2c(C)cccc2C)c2ccnc(Nc3ccc(N4CCN(C)CC4)cc3)n2)c(OC)c1	0.25% (inactive)	1.54% (inactive)	0.43% (inactive)	0.02% (inactive)	-1.27% (inactive)
CC(C)(Cc1ccc2ccccc2c1)NC[C@@H](O)COc1cccc(Cl)c1C#N	-1.61% (inactive)	0.41% (inactive)	0.1% (inactive)	2.49% (inactive)	62.5% (active)
COc1ccc(-c2nc(C(=O)N3CCN(C)CC3)sc2-c2ccc(OC)cc2)cc1	-2.34% (inactive)	-0.77% (inactive)	-0.57% (inactive)	-2.37% (inactive)	0.19% (inactive)
CC(C)CCC[C@@H](C)[C@H]1CC[C@H]2[C@@H]3CCC4=CC(=NO)CC[C@]4(C)[C@H]3CC[C@]12C [olesoxime]	-0.01% (inactive)	0.28% (inactive)	-0.33% (inactive)	-0.32% (inactive)	3.9% (inactive)
CC(C)CNc1nc(-c2cccc3ncccc23)cn2c(-c3ccc(C(=O)NC4CC4)cc3)cnc12	-3.61% (inactive)	-1.58% (inactive)	1.09% (inactive)	-6.07% (inactive)	-3.69% (inactive)
O=C(O)CCCCC(CCSCc1ccccc1)SCc1ccccc1 (stereo not given)	1.25% (inactive)	1.84% (inactive)	3.04% (inactive)	0.34% (inactive)	-0.88% (inactive)
NC(=O)Cc1cccc(C(=O)c2ccccc2)c1N [nepafenac]	-0.09% (inactive)	1.07% (inactive)	-0.56% (inactive)	-1.36% (inactive)	-2.65% (inactive)
CC(C)(O)C(=O)Nc1ccc([N+](=O)[O-])c(C(F)(F)F)c1 [2-hydroxyflutamide]	0.48% (inactive)	0.38% (inactive)	-0.65% (inactive)	-2.57% (inactive)	-4.93% (inactive)

Structure (SMILES)	inhibition of SARS-CoV-2 cytopathic effect (1 nM)	inhibition of SARS-CoV-2 cytopathic effect (8.33 nM)	inhibition of SARS-CoV-2 cytopathic effect (100 nM)	inhibition of SARS-CoV-2 cytopathic effect (833.33 nM)	inhibition of SARS-CoV-2 cytopathic effect (10000 nM)
COc1cc([C@@H]2c3cc4c(cc3[C@@H](O[C@@H]3O[C@@H]5CO[C@@H](C)O[C@H]5[C@H](O)[C@H]3O)[C@H]3COC(=O)[C@H]23)OCO4)cc(OC)c1O [etoposide]	6.79% (inactive)	-0.79% (inactive)	-0.58% (inactive)	-2.82% (inactive)	4.17% (inactive)
N=C(C[C@@H](O)COc1ccccc1-c1ccccc1)N1CCCCC1	-5.21% (inactive)	-4.99% (inactive)	0.04% (inactive)	-2.13% (inactive)	-2.77% (inactive)
CCC(CC)C(c1ccc(Nc2nc3ccccc3s2)cc1)n1cncn1 (stereo not given) [talarozole]	3.05% (inactive)	0.68% (inactive)	0.42% (inactive)	1.31% (inactive)	4.15% (inactive)
OC[C@H]1O[C@H](O[C@H]2O[C@H](CO)[C@@H](O)[C@H](O)[C@H]2O)[C@H](O)[C@@H](O)[C@@H]1O [cabaletta]	1.34% (inactive)	3.4% (inactive)	5.33% (inactive)	3.33% (inactive)	0.76% (inactive)
N[C@@H](C(=O)O)c1ccc(C(=O)O)c(O)c1 (racemic) [4-carboxy-3-hydroxyphenylglycine-(RS)]	-0.15% (inactive)	-0.33% (inactive)	0.94% (inactive)	-0.355% (inactive)	-0.565% (inactive)
COc1cc(Br)c(S(=O)(=O)Nc2ccc(Cl)c(O[C@@H]3CCN(C)C3)c2)cc1OC	1.45% (inactive)	1.7% (inactive)	-0.06% (inactive)	-0.33% (inactive)	-0.58% (inactive)
CC1=C(C(=O)O)N2C(=O)[C@@H](NC(=O)[C@H](N)c3ccc(O)cc3)[C@H]2SC1 [cefadroxil]	1.06% (inactive)	1.53% (inactive)	1.01% (inactive)	-2.49% (inactive)	-1.18% (inactive)
CCCCOC(=O)c1cc2c(cn1)[nH]c1ccccc12 [beta-CCB]	-1.28% (inactive)	-1.62% (inactive)	-0.04% (inactive)	-2.91% (inactive)	-5.4% (inactive)
NC(=O)c1nc(F)cnc1O [Favipiravir]	-0.26% (inactive)	1.4% (inactive)	-0.55% (inactive)	1.38% (inactive)	-0.22% (inactive)
CN1CCN(C2CCN(C(=O)Nc3cc(Oc4ccc(NC(=O)C5(C(=O)Nc6ccc(F)cc6)CC5)c(F)c4)ccn3)CC2)CC1 [golvatinib]	0.88% (inactive)	0.74% (inactive)	2.78% (inactive)	5.87% (inactive)	40.8% (active)
c1ccc(C(NCCNC(c2ccccc2)c2ccccc2)c2ccccc2)cc1	-3.48% (inactive)	-3.4% (inactive)	3.81% (inactive)	2.97% (inactive)	-0.01% (inactive)
CN1CCN(c2ccc3nc(-c4c(N)c5c(F)cccc5[nH]c4=O)[nH]c3c2)CC1 [dovitinib]	1.8% (inactive)	0.97% (inactive)	0.34% (inactive)	-1.8% (inactive)	-0.5% (inactive)
CC1Oc2cc(cnc2N)-c2c(nn(C)c2C#N)CN(C)C(=O)c2ccc(F)cc21 (stereo not given)	-0.41% (inactive)	1.22% (inactive)	0.495% (inactive)	-2.23% (inactive)	0.255% (inactive)
CCc1c2c(nc3ccc(OC(=O)N4CCC(N5CCCCC5)CC4)cc13)-c1cc3c(c(=O)n1C2)COC(=O)[C@]3(O)CC [irinotecan]	-2.2% (inactive)	1.89% (inactive)	1.85% (inactive)	1.56% (inactive)	-0.23% (inactive)
CN(C)CCOC(c1ccc(Cl)cc1)c1ccccn1 (stereo not given) [carbinoxamine]	1.68% (inactive)	1.53% (inactive)	1.23% (inactive)	1.37% (inactive)	-1.45% (inactive)
C[C@@H]1CN(c2c(F)c(F)c3c(=O)c(C(=O)O)cn(C4CC4)c3c2F)C[C@H](C)N1 [orbifloxacin]	-6.82% (inactive)	-2.82% (inactive)	-5.64% (inactive)	-4.29% (inactive)	-4.52% (inactive)
COc1c(O[C@@H]2O[C@H](CO)[C@@H](O)[C@H](O)[C@H]2O)cc2c(c1OC)-c1ccc(SC)c(=O)cc1[C@@H](NC(C)=O)CC2 [thiocolchicoside]	0.08% (inactive)	2.05% (inactive)	-0.7% (inactive)	-5.51% (inactive)	-3.66% (inactive)
CC(O)(P(=O)(O)O)P(=O)(O)O [etidronic-acid]	0.67% (inactive)	-1.84% (inactive)	-1.2% (inactive)	0.77% (inactive)	0.13% (inactive)
O=c1c2ccccc2oc2ccccc12 [xanthone]	1.22% (inactive)	1.53% (inactive)	1.84% (inactive)	-0.86% (inactive)	-3.12% (inactive)
